Assay results published in PubChem BioAssay (NCI).
This is part of a sample that, as a whole, favours compounds with a hit. Of some 83,000 tested, about 20% had one in any assay.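 The test compound was applied at a single concentration to cells in 96-well plates for 48 hours, and percent growth was recorded.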 The source made the active and inactive calls. The calls were made as follows: active = growth percent below 10; inactive = the rest.

Key:
Assay in all cases: NCI-60 one-dose screen, 48 h (100 = growth as untreated, 0 = no growth, -100 = all killed)
Details in all cases: 10 µM unless noted
DU-145 prostate = tested on: DU-145 prostate
K-562 leukemia = tested on: K-562 leukemia
MDA-MB-231 breast = tested on: MDA-MB-231 breast
RXF 393 renal = tested on: RXF 393 renal
SF-268 CNS = tested on: SF-268 CNS
SF-295 CNS = tested on: SF-295 CNS
SF-539 CNS = tested on: SF-539 CNS
UACC-257 melanoma = tested on: UACC-257 melanoma
M14 melanoma = tested on: M14 melanoma

Measured: growth

Oc1ccc2ccccc2c1/C=N\Nc1ccccn1
inactive: K-562 leukemia 16.1% | MDA-MB-231 breast 25.1% | RXF 393 renal 18.3% | SF-268 CNS 16.8% | UACC-257 melanoma 12.9%
active: DU-145 prostate 4.84% | SF-295 CNS -42.7% | SF-539 CNS -4.88% | M14 melanoma -22.5%

Cc1nnc(-c2cc3c(ccc4ccccc43)oc2=O)c2cn(-c3ccc(Cl)cc3)nc12
inactive: DU-145 prostate 107% | K-562 leukemia 80.6% | MDA-MB-231 breast 77.5% | RXF 393 renal 103% | SF-268 CNS 87.3% | SF-295 CNS 95.9% | SF-539 CNS 114% | UACC-257 melanoma 109% | M14 melanoma 98.1%

COc1ccc(-c2cn3ccnc3c(-c3ccc4ncn(C5CCCCC5)c4c3)n2)cc1
inactive: DU-145 prostate 18.2% | MDA-MB-231 breast 28.9% | SF-268 CNS 50.1% | UACC-257 melanoma 73.7% | M14 melanoma 10.8%
active: K-562 leukemia 7.96% | RXF 393 renal -8.48% | SF-295 CNS 7.49% | SF-539 CNS -43.4%
